# Test results taken from PubChem BioAssay (NCI).
# About 83,000 compounds went through this panel and 20% of them were active in at least one assay; those are over-represented in the sample as a whole.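 How to read the values: 0–100, growth inhibition (40 = 60% inhibited); 0, no net growth; -100 to 0, cell death (-40 = 40% of starting cells died; -100 = all dead).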 Active and inactive are the calls of the source.
# Tested on: HT29 colon
# Assay: NCI-60 one-dose screen, 48 h (100 = growth as untreated, 0 = no growth, -100 = all killed)
# Conditions: 10 µM unless noted
# Experimental: Growth inhibition of the HT29 human tumor cell line is measured as a screen for anti-cancer activity. Cells are grown in 96 well plates and exposed to the test compound for 48 hours. Compounds are tested at a single concentration, which is 10^-5 M for most compounds. The reported endpoint is percent growth (GI% or GIPRCNT), where numbers from 0 - 100% represent growth inhibition, and numbers from -100% - 0 represent cell death. For example, a value of 40 represents 60% growth inhibition. A value of 0 means no net growth occurred over the course of the experiment. A value of -40 indicates 40% of cells at the beginning of the experiment died by the end of the experiment. A value of -100 means all cells are dead at the end of the experiment.
# NCI-60 Human Tumor Cell Lines Screen was performed using the standard one-dose NCI protocol, which is described in more detail at https://dtp.cancer.gov/discovery_development/nci-60/default.htm.
# Compounds with GIPRCNT values below 10 were considered active. Activity score was based on GIPRCNT using the following formula: […]
# Score is 0 for GIPRCNT values of 100 or above, 50 for GIPRCNT values of 0, and 100 for GIPRCNT values of -100.
row,Compound,growth
1,CNC(=O)c1cc(Oc2cccc3nc(NC(=O)Nc4cc(C(F)(F)F)ccc4Cl)ccc23)ccn1,89.8% (inactive)
2,CSC1=Nc2c(c(C)c(-c3ccccc3)n2CCCC(=O)O)C2=NC(=O)C[C@H](C)N12,94.1% (inactive)
3,O=C(NC1CC(F)C1)c1cc2cccnc2n1-c1ccc(Cl)c(Cl)c1 (stereo not given),101% (inactive)
4,COC(=O)c1c2c(n3ccccc13)C(=O)c1ccccc1C2=O,55.3% (inactive)
5,CC1(C)[C@@H](O[C@@H]2OC[C@@H](O[C@@H]3O[C@H](CO)[C@@H](O)[C@H](O)[C@H]3O[C@@H]3OC[C@@H](O)[C@H](O)[C@H]3O)[C@H](O)[C@H]2O[C@@H]2O[C@H](CO)[C@@H](O)[C@H](O)[C@H]2O)CC[C@]2(C)[C@H]3CC[C@]45OC[C@@]6(CC[C@](C)(C=O)C[C@H]64)[C@H](O)C[C@@]5(C)[C@]3(C)CC[C@@H]12,-85.3% (active)
6,COc1cc(C(=O)n2nc(N3CCOCC3)c3cc(-n4cccc4)ccc32)cc(OC)c1OC,62.4% (inactive)
7,CC1=C2[C@@H](CC1)[C@]1(C)O[C@@](C3CCCCC3)(C[C@H]1OC(=O)CO)[C@H]2OC(=O)/C=C/c1ccccc1,62.7% (inactive)
8,CCOC(=O)C1=C(C)/C(=C\c2[nH]c(C)c(C(=O)OCC)c2C)N=C1C,76.7% (inactive)
9,CCOC(=O)C(=CNc1cnc(Nc2ccc(N3CCOCC3)cc2)nc1Oc1ccc(OC)cc1)C(=O)OCC,40.6% (inactive)
10,CN1CCN(CC(=O)Nc2ccc3ncnc(Nc4ccc(Oc5cccc(C(F)(F)F)c5)c(Cl)c4)c3c2)CC1,-19.2% (active)
11,COc1cc(/C=C/C(=O)c2ccc(-n3cc(CN4CCN(c5cc6c(cc5F)c(=O)c(C(=O)O)cn6C5CC5)CC4)nn3)cc2)ccc1O,53.3% (inactive)
12,COc1ccc(/C=C/C(c2cc(OC)c(OC)c(OC)c2)n2cncn2)cc1 (stereo not given),4.96% (active)
13,COc1cccc(Nc2ncnc3cc(NC(=O)CCl)ccc23)c1,-79.5% (active)
14,O=C(NC(Cc1nnc2n(Cc3ccccc3)c(=O)c3c4c(sc3n12)CCCC4)c1ccccc1)c1ccccc1 (stereo not given),106% (inactive)
15,O=S(=O)(NCCCNc1nccc(-c2c(-c3cccc(F)c3)nc3occn23)n1)c1ccc(F)cc1,21.9% (inactive)
16,CCN1C(=O)N(CC)C2C1NN=c1s/c(=C\c3ccc(C(F)(F)F)cc3)c(=O)n12 (stereo not given),1.55% (active)
17,COc1cc(-c2nc3cc(Cl)c(Cl)cc3[nH]2)ccc1OCC(=O)N=Nc1c(O)[nH]c2ccc(Cl)cc12,9.24% (active)
18,NC(=O)c1cccc([C@@H]2O[C@H](CO)[C@@H](O)[C@H]2O)c1,54% (inactive)
19,Cc1ccc(S(=O)(=O)N2CCC(=O)c3ccccc32)cc1,68.4% (inactive)
20,N#C/C(=C\C=C\c1ccc(-c2cc(Cl)ccc2Cl)o1)c1nc2ccccc2s1,108% (inactive)

row,Compound,growth
1,CCN(CC)CCCN1C(=O)c2c(c(C)c3c(oc4ccc(OC)cc43)c2C)C1=O,90.9% (inactive)
2,O=S(=O)(Nc1cc(Sc2cccc3cccnc23)c(O)c2ccccc12)c1ccccc1,-35.8% (active)
3,C=C(C)[C@@H]1CCC[C@]2(C(=O)O)CC[C@]3(C)[C@@H](CC[C@@H]4[C@@]5(C)C/C(=C/c6ccncc6)C(=O)C(C)(C)[C@@H]5CC[C@]43C)[C@@H]12,14.8% (inactive)
4,CN1CCN(C(=S)SCCCCOc2cc(=O)oc3ccccc23)CC1,78.5% (inactive)
5,CCOC(=O)/C=C1\S/C(=N\Nc2cc(=O)[nH]c3ccccc23)N(c2ccccc2)C1=O,113% (inactive)
6,CC(C)=CCNc1ncnc2c1ncn2C1OC(CO)C(O)C1O (stereo not given),-5.71% [1 mM] (active)
7,CCN1CCN(CC(=O)Nc2ccc(-c3cn4c(n3)sc3cc(Oc5ccnc(C(=O)NC)c5)ccc34)cc2)CC1,-21.8% (active)
8,C/C=C(\C)C(=O)N[C@H]1C(O)C[C@]2(C)C3CC[C@@]4(C)C(CC[C@@H]4C(C)N(C)C)C3CCC2C1O (stereo not given in full),1.91% (active)
9,NS(=O)(=O)c1ccc(NC(=O)/C(=C\c2ccc(Cl)cc2Cl)NC(=O)c2ccccc2)cc1,103% (inactive)
10,CC(=O)OC[C@]12CC[C@@H]([C@@H](C)c3nnc(-c4ccncc4)o3)[C@@H]1[C@H]1CC[C@@H]3[C@@]4(C)CC[C@H](OC(C)=O)C(C)(C)[C@@H]4CC[C@@]3(C)[C@]1(C)CC2,63.8% (inactive)
11,C#CCn1cnc2cnc(Nc3cccc(NC(=O)C=C)c3)nc21,70.5% [6.25 µM] (inactive)
12,N=C(N)c1ccc(-c2ccc(-c3ccccc3)s2)cc1,-5% (active)
13,COc1ccc(NC(=O)Nc2ccc(OCCCCCC(=O)NO)cc2)cc1,88.8% (inactive)
14,COc1cccc(NCc2nnc(Nc3ccc(Cl)cc3)c3ccccc23)c1,-21% (active)
15,CN1CCN(Cc2ccc(NC(=O)c3cncc(C#Cc4cnc(N)c5ncccc45)c3)cc2C(F)(F)F)CC1,-50.2% (active)
16,CCOC(=O)C#Cc1c(C(=O)OCC)nnn1Cc1ccc(C(F)(F)F)cc1,5.09% (active)
17,COc1cc(C2C(C(=O)OCc3ccccc3)=C(C)NC(C)=C2C(=O)OCc2ccccc2)cc(OC)c1OC,12.3% (inactive)
18,C[C@]1(O)CC(=O)[C@]2(O)C3=C(C=C[C@]2(O)C1)C(=O)c1c(O)cccc1C3=O,3.93% (active)
19,S=C(c1ccc2c(c1)OCO2)N1CCN(c2cccc(Cl)c2)CC1,4.72% (active)
20,CN1CCN(CCOc2ccc(-c3cnc4c(-c5cccc(F)c5F)cnn4c3)cc2)CC1,-46.1% (active)
